Reference: PubChem BioAssay AID1780 (National Center for Advancing Translational Sciences (NCATS), 2009)
Active and inactive are the calls of the source. Calls come from the whole dose curve; as a rule, active = well fitted curve in the direction sought with a large enough effect; inactive = no such curve, though single readings can be large or run the other way.

target: Pyruvate kinase PKM (Homo sapiens) (UniProt P14618); experiment: Confirmation Concentration-Response Assay for Activators of Human Muscle isoform 1 Pyruvate Kinase; conditions: purified hPK-M1, Kinase-Glo ATP luminescence, 1 h; series mostly up to 57.5 µM; activity change, positive = activation: at the top concentration
Sequence (P14618 whole entry, looked up, canonical isoform): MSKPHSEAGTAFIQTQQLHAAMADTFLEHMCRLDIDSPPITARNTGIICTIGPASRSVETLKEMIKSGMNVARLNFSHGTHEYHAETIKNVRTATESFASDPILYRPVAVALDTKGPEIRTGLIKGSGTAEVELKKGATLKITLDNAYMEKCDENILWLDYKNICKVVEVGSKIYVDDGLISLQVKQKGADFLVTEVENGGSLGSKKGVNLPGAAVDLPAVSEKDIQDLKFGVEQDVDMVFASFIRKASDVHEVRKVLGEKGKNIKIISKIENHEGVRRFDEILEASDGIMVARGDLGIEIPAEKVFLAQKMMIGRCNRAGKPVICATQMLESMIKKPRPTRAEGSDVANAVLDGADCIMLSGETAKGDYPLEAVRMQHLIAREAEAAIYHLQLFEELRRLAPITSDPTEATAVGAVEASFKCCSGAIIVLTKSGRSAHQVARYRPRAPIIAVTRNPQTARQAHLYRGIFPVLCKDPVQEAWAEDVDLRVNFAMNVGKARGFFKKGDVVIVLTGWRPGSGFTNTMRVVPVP
Text: Confirmatory assay NIH Chemical Genomics Center [NCGC] Matthew G. Vander Heiden, M.D., Ph.D. [Harvard Medical School, 77 Avenue Louis Pasteur, Boston, MA 02115] NCGC Assay Overview: Human pyruvate kinase […] (hPK-M1) enzyme was supplied as a highly purified (>95% pure) preparation from Harvard Medical School and assayed for its ability to generate ATP from ADP using phosphoenolpyruvate (PEP) as a substrate. ATP generation was detected in a coupled reaction by luciferase-mediated luminescence, an ATP-dependent process. Pyruvate kinase substrates, PEP and ADP, were present in the assay at Km and approximately 10-fold below Km respectively. The enzyme was assayed at an intermediate level of activity to screen for both inhibitors and activators.
NCGC Assay Protocol Summary for M1-isoform: Three uL of substrate mix (at r.t.) in assay buffer (50 mM Imidazole pH7.2, 50 mM KCl, 7 mM MgCl2, 0.01% Tween 20, 0.05% BSA) was dispensed into white solid bottom 1,536 well microtiter plates so that the final concentrations of substrates in the assay were 0.1 mM ADP and 0.5 mM PEP. 23 nL of compound were delivered by a pin tool and 1 uL of enzyme mix (final concentration of 1 nM) in assay buffer (4 degree Celsius) was added. Plates were incubated at room temperature for 1 hour. Two uL of detection mix (Kinase-Glo, Promega; at 4 degree Celsius protected from light) was added and luminescence read by a ViewLux (Perkin Elmer) at 1 second exposure/plate. Data were normalized to the uninhibited (row 31). Additionally, a no enzyme and 5-fold enzyme control was dispensed in row 32, split equally between the two conditions.

outcome, inactive:
COc1ccc(S(=O)(=O)N2CCN(S(=O)(=O)c3c(F)cccc3F)CC2)cc1, Cn1c2cc(C#N)sc2c2cnn(Cc3ccccc3F)c(=O)c21, O=S(=O)(NC1CCC(NS(=O)(=O)c2c(F)cccc2F)CC1)c1ccc2c(c1)OCCO2 (centres undefined)

Activity change, positive = activation, inactive:
COC(=O)c1cc2c(s1)c1cnn(Cc3ccccc3F)c(=O)c1n2C -6.84% [at 28.7 µM], CC(=O)c1cc2c(s1)c1cnn(Cc3ccccc3F)c(=O)c1n2C -3.5%, O=S(=O)(NC1CCN(S(=O)(=O)c2ccc3c(c2)OCCO3)CC1)c1c(F)cccc1F 6.02%, O=S(=O)(c1ccc2c(c1)OCCO2)N1CCN(S(=O)(=O)c2cccc[n+]2[O-])CC1 1.97%, O=S(=O)(NCCNS(=O)(=O)c1c(F)cccc1F)c1ccc2c(c1)OCCO2 -6.07%, O=S(=O)(NCCCCNS(=O)(=O)c1c(F)cccc1F)c1ccc2c(c1)OCCO2 -5.47%, Cc1cc2c(s1)c1cnn(Cc3cc(C(F)(F)F)cc(Cl)c3F)c(=O)c1n2C -0.316%, Cn1c2cc(CO)sc2c2cnn(Cc3ccccc3F)c(=O)c21 -7.43%, O=S(=O)(c1cccc(C(F)(F)F)c1)N1CCN(S(=O)(=O)c2ccc3c(c2)OCCO3)CC1 -1.31%, C[C@@H]1CN(S(=O)(=O)c2ccc3c(c2)OCCO3)CCN1S(=O)(=O)c1c(F)cccc1F 12%, CSc1cc2c(s1)c1cnn(Cc3ccccc3F)c(=O)c1n2C -1.18%, Cc1cc2c(s1)c1cnn(Cc3ccccc3)c(=O)c1n2C 7.2%, Cc1cc2c(s1)c1cnn(Cc3ccc(C)c(F)c3F)c(=O)c1n2C 2.33%, Cc1cc2c(s1)c1cnn(Cc3ccc(C(F)(F)F)cc3F)c(=O)c1n2C 8.07%, Cc1cc2c(s1)c1cnn(Cc3cccc(Cl)c3)c(=O)c1n2C 13.6%, O=S(=O)(c1ccc2c(c1)OCO2)N1CCN(S(=O)(=O)c2c(F)cccc2F)CC1 9.82%
